Assay outcomes: PubChem, National Center for Advancing Translational Sciences (NCATS)
HT1080-NT tox = kills 2HG-producing HT-1080-NT fibrosarcoma cells; 1.6% of 360,000 active; Potency, µM (highest dose often 46.1 µM), without a hit: at the top dose activity, negative = less viability, actives largely listed as cytotoxic; HT-1080-NT fibrosarcoma viability, CellTiter-Glo ATP luminescence, 48 h;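 further: NT is the 2HG producing partner of a matched IDH1 knockdown line; 0% = DMSO-treated cells and -100% = media-only wells without cells; nearly all actives have a fitted effect of over 55% in size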
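Toxicity toward the 2HG-producing NT line was scored as %Activity, normalised to DMSO and no-cell wells, from CellTiter-Glo luminescence after 48 hours' treatment.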
DT40 TDP1 CPT = DT40-hTDP1 cell growth loss with CPT; chicken DT40 Tdp1-/-;hTDP1 cells + 20 nM CPT, ATP luminescence, 48 h; Potency, µM (titrated, usually from 46.2 µM), without a hit: top-dose activity change, negative = growth inhibition, most hits filed as inhibitors; 12% of 420,000 active; AID 686979; further: on the % scale 0 is the no-effect control and ±100 the full control effect; nearly all actives have a fitted effect of over 55% in size
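Cell growth measured by CellTiter-Glo luminescence after a minimum 48 h, 37 C compound exposure with 20 nM CPT in Tdp1-knockout DT40 cells stably expressing hTDP1, seeded 400/well; qHTS titration format.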
HT1080 IDH1KD tx = kills HT-1080 cells with IDH1 knockdown | AID 686971 | 2% of 360,000 active | HT-1080 IDH1 knockdown viability, ATP luminescence, 48 h | Potency, µM (titrated, usually from 46.1 µM), inactives show top-dose activity, negative = toxicity, hits mostly cytotoxic;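 further: 0% = DMSO wells and -100% = cell-free medium wells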
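In this qHTS, HT-1080 cells depleted of IDH1 are exposed for 48 h at 37 °C to compound titrations. Toxicity is scored from CellTiter-Glo luminescence, with DMSO as full viability and medium alone as none.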
HepG2 viability = HepG2 cytotoxicity, counter-screen for TGF-b inhibitors; HepG2 CAGA-GFP viability, ATP luminescence, 18 h; Potency, µM (top dose mostly 46.1 µM), for the others: at the highest dose activity change, negative = cytotoxicity, hits mostly cytotoxic; 0.76% of 410,000 active
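CellTiter-Glo luminescence gave cytotoxicity after 18 hours at 37 degrees C. The cells were HepG2 CAGA-GFP in 1% FBS DMEM, stimulated with 500 pg/mL TGF-beta after compound addition. %Activity was normalised to no-cell wells (complete cell-killing) and DMSO (no toxicity), and curves were fitted and classified.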
TDP1 cell noCPT = qHTS for Inhibitors of human tyrosyl-DNA phosphodiesterase 1 (TDP1): qHTS in cells in absence of CPT; Potency, µM (titrated, usually from 46.2 µM), for inactives: top-dose activity change, negative = growth inhibition, most hits filed as inhibitors; DT40 Tdp1-/- hTDP1 cells, no CPT, ATP luminescence, 48 h; 15% of 420,000 active; AID 686978, 2013; further: on the % scale 0 is the no-effect control and ±100 the full control effect; nearly all actives have a fitted effect of over 55% in size
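No-CPT arm: Tdp1-/-;hTDP1 DT40 cells (400/well) plus compounds, incubated ≥48 hr at 37 °C. Readout CellTiter-Glo luminescence.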
TGFb inhibitor = blocks TGF-b signaling; 1.2% of 410,000 active; HepG2 CAGA-GFP TGF-b/SMAD3 reporter, GFP fluorescence, 18 h; TGF-beta stimulated, 500 pg/mL final; Potency, µM (top dose mostly 46.1 µM), for inactives: at the top dose activity, negative = inhibition, usual class: inhibitors; further: on the % scale 0 is the no-effect control and ±100 the full control effect; nearly all actives have a fitted effect of over 65% in size
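HEPG2 CAGA-GFP reporter cells (1000/well, DMEM with 1% FBS) received compounds, then recombinant TGF-beta at 500 pg/mL final for 18 hours at 37 degrees C. Per-cell GFP summed per well was normalised to unstimulated and stimulated DMSO controls before curve fitting.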
* marks the source's active call; other numbers are inactive results; ? = inconclusive; / = not tested or not shown; [ ] = remark or other dose. In the library only some 17% were active in any assay of this set; here they are far more common. The call rests on the fitted dose curve; in most records, active means well fitted curve in the direction sought with a large enough effect; inconclusive means small, poorly fitted or top-dose-only effect, or another doubt; inactive means no such curve, though single readings can be large; an effect the other way counts as inactive or inconclusive. Potency means the concentration at half of the fitted maximal effect.

SMILES	HT1080-NT tox	DT40 TDP1 CPT	HT1080 IDH1KD tx	HepG2 viability	TDP1 cell noCPT	TGFb inhibitor
CCOC(=O)C1(C)CCN1C(=O)c1ccc(C(C)(C)C)cc1 (stereo unspecified)	0%	16µM*	10%	0%	21µM*	-6%
Cc1cccc(CSc2nc3ccccc3c(=O)n2C)c1	-13%	?	?	-36%	18µM*	?
CC(C)(C)c1ccc(OCC(=O)N(Cc2ccco2)Cc2ccccc2F)cc1	/	?	/	-44%	21µM*	?
Cc1cn2c(=O)cc(COC(=O)COc3ccc(F)cc3)nc2s1	/	3%	/	-14%	-15%	-36%
CC(C)(C)C1CCc2nc(NC(=O)Cc3cn4ccsc4n3)sc2C1 (stereo unspecified)	?	11%	?	4%	?	?
Cc1ccc(C(=O)c2c(N)c(C(=O)Nc3cccc(C(F)(F)F)c3)c3ccccn23)cc1	/	-25%	/	-13%	?	-5%
O=Cc1ccc(/C=C2/C=Cc3ccccc32)cc1	/	?	/	14%	-18%	4%
Cc1cccc(OCCCCc2c(C)n[nH]c2C)c1C	?	12µM*	?	-37%	?	-14%
CCS(=O)(=O)N1Cc2ccccc2CC1C(=O)N1CCN(c2cccc(C)c2C)CC1 (stereo unspecified)	-2%	?	-3%	-7%	15µM*	-10%
COc1cc(-c2noc(-c3ccc(NCc4ccccc4)c([N+](=O)[O-])c3)n2)cc(OC)c1OC	/	?	/	-1%	?	?
Cc1cc(C(=O)N2CCN(c3cc(Cl)ccc3C)CC2)c2c(C)nn(-c3ccccc3)c2n1	/	21µM*	/	16%	?	-1%
CCOC(=O)c1c(-c2ccc(F)cc2)csc1NC(=O)CN1C(=O)NC2(CCCCC2C)C1=O (stereo unspecified)	-28%	21µM*	?	4%	?	-12%
O=C(CCC(=O)N1CCSc2ccccc21)NCCc1ccccc1	-5%	3%	-3%	-1%	-25%	2%
COCC(=O)Oc1cc(-c2ccc(C)cc2C)c(OC(=O)COC)c(-c2ccc(C)cc2C)c1	-24%	10µM*	?	7.1µM*	9.2µM*	?
O=C(NCc1ccccc1)c1ccc(S(=O)(=O)C(F)F)cc1	-3%	-13%	-10%	-59%	-23%	12%
Cc1ccc(N2CCN(C(=O)c3nn(C)c4c3CSc3ccccc3-4)CC2C)cc1 (stereo unspecified)	/	23µM*	/	-37%	?	?
COc1cc(-c2nc(-c3ccc(NC(=O)c4ccc5c(c4)OCO5)cc3)no2)cc(OC)c1OC	4.6µM*	?	5.2µM*	-57%	?	?
O=c1cc(CSc2ccc(S(=O)(=O)N3CCCCC3)cn2)nc2sccn12	6%	-23%	6%	0%	?	-4%
O=C(c1ccco1)N1CCN(C(=O)c2ccc(CS(=O)c3ccc(Br)cc3)o2)CC1 (stereo unspecified)	1%	?	-3%	-7%	?	0%
COC(=O)c1ccc(NC(=O)CSc2nccn2CCc2ccccc2)cc1	3%	?	7%	-8%	18µM*	0%
CC(C)CCn1cnc2c(c1=O)c1nc3ccccc3nc1n2Cc1ccc2c(c1)OCO2	1%	?	0%	9%	?	-2%
COc1ccc2c(c1)C(C)=CC(C)(C)N2C(=O)CSc1nnc(-c2ccc(C)cc2)o1	?	?	?	-6%	?	-31%
CC1(C)CC(=O)C=C(c2ccc(COC(=O)Cc3ccccc3)cc2)C1=O	6%	-13%	8%	-3%	-16%	10%
Cc1ccc2c(c1)C(=O)OC(C(=O)Nc1ncc(Cc3ccccc3)s1)C2 (stereo unspecified)	/	/	/	-6%	/	-4%
CCCCN(CCCC)CCNC(=O)c1cc(=O)[nH]c2ccc(S(=O)(=O)N3CCCCCC3)cc12	/	?	/	-22%	16µM*	-19%
SMILES	HT1080-NT tox	DT40 TDP1 CPT	HT1080 IDH1KD tx	HepG2 viability	TDP1 cell noCPT	TGFb inhibitor
CSCCC(NC(=O)c1ccco1)c1nc2ccccc2[nH]1 (stereo unspecified)	-6%	-8%	-1%	9%	-25%	14%
COc1ccc2c(c1)CCCN2C(N)=O	2%	-4%	12%	2%	-3%	0%
Oc1cccc(-c2nc(-c3cccs3)c(-c3cccs3)[nH]2)c1	/	?	/	-86%	?	14µM*
Nc1nc(SCC(=O)N2CCCC2)[nH]c(=O)c1-c1ccccc1	23%	?	21%	31%	26µM*	0%
COc1cccc(NC(=O)C(c2ccccc2)N2CCN(CC(=O)N3CCOCC3)CC2)c1 (stereo unspecified)	12%	-19%	4%	-1%	-22%	8%
Cn1nnnc1SCC(=O)Nc1cc(S(=O)(=O)N2CCCCC2)ccc1Cl	-5%	18µM*	-2%	-21%	23µM*	-4%
CN(C)CCCNC(=O)c1ccc(Cl)c(S(=O)(=O)N2CCCCCC2)c1	-25%	10µM*	-19%	-21%	?	-13%
COC(=O)C1CCN(Cc2ccc3c(c2)CN(C(=O)c2cc(C)oc2C)CCO3)CC1	/	22%[9.04 µM]	/	/	-17%	/
CCCNC(=O)COC(=O)c1ccccc1OCc1ccc(Cl)cc1	-3%	-9%	-4%	-1%	?	-12%
COc1ccc(N2CCN(C(=O)CCC(=O)c3cc(C)sc3C)CC2)cc1	0%	?	5%	-29%	16µM*	-11%
COc1ccc(-c2nc(-c3ccc(NC(=O)c4ccncc4)cc3)no2)cc1OC	-3%	5.2µM*	-4%	-17%	7.3µM*	-11%
COC(=O)C(Cc1ccc(O)cc1)NC(=O)Cn1cc(C)c(=O)[nH]c1=O (stereo unspecified)	-1%	-1%	-4%	-9%	-3%	3%
CC(=O)c1cccc(NC(=O)C(=O)c2cn(CC(=O)N3CCCCC3)c3ccccc23)c1	-1%	26µM*	-5%	0%	23µM*	-19%
